HT1080 IDH1KD tx = HT-1080 IDH1 knockdown cell toxicity (counter line); HT-1080 IDH1 knockdown viability, ATP luminescence, 48 h; Potency, µM (titrated, usually from 46.1 µM), for the others: at the top dose activity, negative = toxicity, usual class: cytotoxic; hit rate 2% among 360,000; AID 686971;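 note: potency is the fitted concentration of half-maximal effect; 0% = DMSO wells and -100% = cell-free medium wells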
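Cytotoxicity counter-line: IDH1KD HT-1080, 48 h, CellTiter-Glo. Curves classed by r2, magnitude and activity.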
DT40 TDP1 CPT = DT40-hTDP1 cell growth loss with CPT; hit rate 12% among 420,000; Potency, µM (series often up to 46.2 µM), inactives show top-dose activity change, negative = growth inhibition, usual class: inhibitors; chicken DT40 Tdp1-/-;hTDP1 cells + 20 nM CPT, ATP luminescence, 48 h; note: potency is the fitted concentration of half-maximal effect; nearly all actives have a fitted effect of over 55% in size
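Cell growth measured by CellTiter-Glo luminescence after a minimum 48 h, 37 C compound exposure with 20 nM CPT in Tdp1-knockout DT40 cells stably expressing hTDP1, seeded 400/well; qHTS titration format.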
DT40 TDP1 no CPT = qHTS for Inhibitors of human tyrosyl-DNA phosphodiesterase 1 (TDP1): qHTS in cells in absence of CPT; DT40 Tdp1-/- hTDP1 cells, no CPT, ATP luminescence, 48 h; hit rate 15% among 420,000; AID 686978, 2013; Potency, µM (titrated, usually from 46.2 µM), for inactives: at the highest dose activity change, negative = growth inhibition, most hits filed as inhibitors; note: potency is the fitted concentration of half-maximal effect; nearly all actives have a fitted effect of over 55% in size
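Chicken DT40 Tdp1-/- cells complemented with human TDP1, screened without camptothecin (DMSO vehicle only), 400 cells/well. Compounds pin-transferred, cells incubated at 37 °C for at least 48 hr. Growth read as ATP-dependent luminescence (CellTiter-Glo, 30 min at RT).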
HT1080-NT tox = kills 2HG-producing HT-1080-NT fibrosarcoma cells | HT-1080-NT fibrosarcoma viability, CellTiter-Glo ATP luminescence, 48 h | Potency, µM (titrated, usually from 46.1 µM), for inactives: at the top dose activity, negative = less viability, most hits filed as cytotoxic | hit rate 1.6% among 360,000;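 note: NT is the 2HG producing partner of a matched IDH1 knockdown line; potency is the fitted concentration of half-maximal effect; 0% = DMSO-treated cells and -100% = media-only wells without cells; nearly all actives have a fitted effect of over 55% in size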
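750 cells/well, RPMI + 5% FBS; 2 h settle, compound pin-transfer, 48 h at 37 degrees C. CellTiter-Glo 10 min RT, luminescence. Normalized to DMSO and media-only wells.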
IL-1B inflam inh = inhibitors of inflammasome signaling (IL-1 beta secretion); hit rate 4.7% among 360,000; THP-1 LPS/ATP IL-1B secretion, AlphaLISA, 16 h; stronger effect = lower value; AID 743279; activity change, % at 57.5 µM; in the data active = activity change below about -50%; inconclusive = mostly about -30% to -49%
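THP-1 cells pretreated 1 hr with compounds (up to 57.5 uM final), then stimulated with LPS (250 ng/mL final) plus ATP (1.25 mM final); secreted IL-1B measured by AlphaLISA after 16 hr, decreased signal indicating inhibition.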
An asterisk follows results filed as active; i = inactive; u = inconclusive; x = no result given; [ ] = another dose, or the depositor's remark. Only some compounds are listed: those with a hit (about 19% of all), similar ones and a draw of the others. Unless noted, calls come from the whole dose curve; as a rule, active = well fitted curve in the direction sought with a large enough effect; inconclusive = small, poorly fitted or top-dose-only effect, or another doubt; inactive = no such curve, though single readings can be large; an effect the other way counts as inactive or inconclusive. Unless noted, % is set by controls: 0 for no effect and ±100 for the full control effect.

SMILES	HT1080 IDH1KD tx	DT40 TDP1 CPT	DT40 TDP1 no CPT	HT1080-NT tox	IL-1B inflam inh
Cc1cc(Br)cn2c(Cc3ccccc3)c(-c3ccc(F)cc3)nc12	-0.1%	u	u	-14.8%	48.5
COc1ccc(OC)c(N(CC(=O)NCc2ccccc2)S(=O)(=O)c2ccccc2)c1	x	11.6µM*	u	x	x
COC(=O)c1c(NC(=O)c2ccco2)sc(C(=O)Nc2ccc(F)cc2)c1C	0.0%	u	23.1µM*	4.8%	34.4
C[C@@H]1CN([C@@H](C)CO)S(=O)(=O)c2ccc(Br)cc2O[C@H]1CN(C)C(=O)c1ccc2c(c1)OCO2	10.2%	23.1µM*	23.1µM*	7.8%	-27.9
O=C(Cc1cc2ccccc2o1)NCc1ccc(F)cc1	-10.9%	20.6µM*	23.1µM*	u	17.3
CCOC(=O)c1cc(-c2ccc(F)cc2)n(CCC(=O)Nc2ccccc2OC)c1C	x	u	20.6µM*	x	x
COc1ccc(C(=O)c2ccc(N(C)C)cc2)c2ccccc12	2.82µM*	1.03µM*	1.46µM*	1.58µM*	55.2
Cc1cccc(N2CCN(C(=O)CCNS(=O)(=O)c3cccs3)CC2C)c1 (stereo not given)	-19.5%	u	20.6µM*	-17.9%	22.5
CCCSCCCNC(=O)C1CCCN(c2nn3cc(-c4ccc(OC)cc4)nc3s2)C1 (stereo not given)	x	20.6µM*	13µM*	x	x
Cc1ccc(NC(=O)CN(C)S(=O)(=O)c2ccc3c(c2)CCC(=O)N3)c(C)c1	x	-21.2%	-30.0%	x	x
CC1C(=O)NN=C1C(=O)N/N=C\C(Br)=C\c1ccccc1 (stereo not given)	-21.7%	6.51µM*	14.6µM*	-11.0%	-12.6
COc1ccccc1-c1ccc2c(c1)C(C)(Cc1ccc(OC(F)(F)F)cc1)C(=O)N2 (stereo not given)	u	u	u	u	-51.9*
CC(=O)c1cc(-c2ccc(F)cc2)n(CCC(=O)Nc2nc3ccc(C)cc3s2)c1C	x	25.9µM*	16.4µM*	x	x
COc1cc(/C=N/NC(=S)NCc2ccccc2)ccc1OCC#N	-10.5%	20.6µM*	23.1µM*	-7.1%	0.0
COc1ccc(C(=O)Nc2ccc(O)c3c(=O)cc(-c4cccc(Cl)c4)oc23)cc1	u	-17.0%	-19.0%	u	49.2
Cc1cc([N+](=O)[O-])cc(/C=N\NC(=O)C2COc3ccccc3O2)c1O (stereo not given)	u	16.4µM*	13µM*	u	86.4
CCCCNS(=O)(=O)c1ccc(Br)cc1N1CCC[C@H]1CO	8.3%	-7.9%	-26.5%	10.1%	0.0
Cc1cc(NC(=O)CS(=O)(=O)c2cn(Cc3cccc(Br)c3)c3ccccc23)no1	20.6µM*	25.9µM*	u	u	-54.3*
Cc1ccc(N(C(=O)c2sc(C)nc2C)C(C(=O)NCc2ccco2)c2ccccc2)cc1 (stereo not given)	0.0%	u	u	0.0%	-54.5*
O=C(Nc1ccc2nc(SCC(=O)N3CCOCC3)sc2c1)c1ccc(F)cc1	x	16.4µM*	11.6µM*	x	x
c1cc(SC2CCCCC2)cc(-c2nc3cnccn3c2NC2CCCCC2)c1	u	u	u	u	-65.6*
CC(C)(C)CC(C)(C)N=C1Nc2cc(Cl)c(Cl)cc2N[C@]12C[C@H]1CCCC(=O)N3CC[C@@H](C2)[C@@H]13	x	u	11.2µM*	x	x
COc1ccc(CCNC(=O)c2cc(-c3ccncc3)nc3ccc(S(=O)(=O)N4CCOCC4)cc23)cc1OC	10.8%	-20.1%	-2.7%	3.2%	2.5
CSCC[C@H](NC(=O)OC(C)(C)C)C(=O)N/N=C/c1cccc2cccnc12	u	25.9µM*	20.6µM*	-10.6%	87.1
CCc1nn2c(=O)cc(COC(=O)c3ccccc3NC(=O)c3ccc(C(C)(C)C)cc3)nc2s1	x	4.5%	-23.4%	x	x
SMILES	HT1080 IDH1KD tx	DT40 TDP1 CPT	DT40 TDP1 no CPT	HT1080-NT tox	IL-1B inflam inh
CCOc1cc(/C=N/NC(=O)C(=O)NCc2ccc3c(c2)OCO3)ccc1OCC(=O)N1CCOCC1	3.2%	-0.6%	13.4%	0.6%	9.6
CCc1ccc(-c2cc(C)no2)cc1S(=O)(=O)Nc1cc(C)ccn1	0.0%	-23.7%	7.4%	-0.1%	-9.3
O=C(Nc1cccc(Cl)c1)c1cccc(Oc2ccc([N+](=O)[O-])cc2Cl)c1	u	u	u	u	-59.4*
CCCn1c(SCc2nc3ccccc3s2)n[nH]c1=O	3.2%	12.0%	8.3%	-4.0%	101.9
CCOC(=O)N1C2c3ccccc3C(c3ccccc32)N1C(=O)OCC	-3.0%	u	u	-3.0%	-1.8
COc1ccc(/C=C2/SC(=S)N(CCCC(=O)N3CCN(C)CC3)C2=O)cc1	-28.9%	u	20.6µM*	-3.5%	i
COc1ccc(C(=O)NCC(c2ccc3c(c2)OCO3)N2CCN(c3ccccc3F)CC2)cc1 (stereo not given)	x	7.31µM*	5.17µM*	x	x
CCCS(=O)(=O)c1ncc(Cl)c(C(=O)N2CCN(c3ccc(OC)cc3)CC2)n1	x	2.06µM*	3.66µM*	x	x
COc1cc(/C=N\NC(=O)CC#N)ccc1OC/C=C/c1ccccc1	u	25.9µM*	u	-21.7%	-26.6
Cc1ccc(NS(=O)(=O)c2ccc(NC(=O)c3ccccc3C(=O)O)cc2)c(C)c1	1.0%	-0.8%	-1.5%	u	-67.4*
CC(C)NC(=O)C1(C)CN(S(C)(=O)=O)CC(=O)N1CCCN1CCOCC1 (stereo not given)	u	-2.5%	8.9%	21.1%	0.0
CC1CC(NS(=O)(=O)c2cccs2)CC(C)(C)C1 (stereo not given)	-7.3%[9.24 µM]	-28.4%	u	-26.5%	1.3
CC1(C(=O)Nc2cccc3cccnc23)CCN1Cc1ccc(-c2ccccc2)o1 (stereo not given)	-11.4%	23.1µM*	18.4µM*	-1.3%	33.3
CCCC12CN3CC(C)(CN(C1)C3c1cccs1)C2=O (stereo not given)	4.7%	10.2%	-13.3%	10.0%	7.9
Nc1nonc1-n1nnc(C(=O)N/N=C/c2ccccn2)c1CNc1ccccc1	-4.9%	u	u	-17.0%	-11.1
Cn1c(=O)cc(OCC(=O)N2CCC(N3CCCCC3)CC2)c2ccccc21	-8.6%	6.3%	9.8%	-11.3%	-19.2
COc1cc(C(C)=O)ccc1OCC(=O)Nc1ccc(C)c(S(=O)(=O)N2CCCCCC2)c1	-21.5%	8.2µM*	16.4µM*	-22.5%	-58.8*
COc1ccccc1N(CC(=O)N1CCCCCC1)S(=O)(=O)c1ccc(C)cc1	-4.2%	u	u	-11.8%	-1.6
COc1ccc(/C=C2\SC(=S)N(Cc3cccnc3)C2=O)cc1C	22.8%	u	u	17.9%	-2.8
Cc1noc(C)c1COc1ccc(C(=O)OCC(=O)N2CC3(C)CC2CC(C)(C)C3)cc1 (stereo not given)	-16.7%	u	18.4µM*	-4.8%	16.9
